Out of some 69,000 compounds screened, about 8,600 (12%) showed an effect of 50% or more. The list comes from a sample in which strong results are over-represented; it also holds similar structures and randomly drawn compounds.

For this test, the system named is Plasmodium berghei. As to the kind of experiment: Screen against P. berghei liver stage (PbLuc), transformed with Luciferase, at 10uM. The class given is functional, HepG2. The following applies: tested at 10 uM.
As for `CCc1nnc2n1CCN(CC(=O)N(CC)C1=CCCCC1)C2`, the INHIBITION is listed as 24.6%.
The same measure for `Cn1cc(CN2CC[C@H]3C[C@@H](c4nc(C5CC5)cs4)O[C@@H]3C2)cn1`: 47%.
As to `CC(C)NC(=O)N1CCCCC1c1nnc2n1CCNC2` (stereo unspecified), the INHIBITION amounted to 54.9%.
The result for `Cc1ccc(C(CCNCCCN(C)C)C2CCOC(C)(C)C2)cc1` (stereo unspecified) reads 32.3%; that for `COc1ccc(F)c(CN2CCC(c3cc(O)nc(C)n3)C2)c1` (stereo unspecified), 50.6%.
Regarding `Cc1cnn(CCNCc2c(C)nn(C)c2Cl)c1`, the INHIBITION is listed as 19.2%.
As for `CC(C)Cc1cc(C(=O)N2CCC(Cc3cnn(C)c3)C2)cc(O)n1` (stereo unspecified), the INHIBITION was 26.6%.
The result for `Cc1cc(NC(=O)CNC(C)(C)c2nc(C)c(C)s2)no1` reads 26.6%; that for `CC(=O)NCCC(=O)NC(C)c1sc(-c2ccccc2F)nc1C` (stereo unspecified), 29.3%; that for `CCc1nc(CN2CCCN(C(=O)COC)CC2)cs1`, -61.4%.
The same measure for `CCCNC(=O)CN1CCC(NC(=O)c2cc(CC)ccc2O)CC1`: -23.15%; for `CCC(C)N(Cc1cccnc1)C(=O)c1ccc(NS(=O)(=O)CC)cc1` (stereo unspecified): 18.8%; for `Cc1c(NC(=O)CN2CCN(C3CCCC3)C(=O)C2)cnn1C`: 7.85%.
The result for `COCc1cc(NCc2ccccc2OC)ncn1` reads 12.6%; that for `COCc1nc(NC(C)Cc2cc(C)n[nH]2)c2cnn(C)c2n1` (stereo unspecified), 25.4%.
With `Cc1cnn(CC2CCCN2Cc2noc(CC(C)C)n2)c1` (stereo unspecified), the INHIBITION is 17.4%.
The same measure for `CCOc1ccc(C#N)cc1NCC(=O)Nc1cc(C)no1`: 7.7%; for `Cc1cc(CN2CCC3(CC2)COC(COCC2CC2)C3)no1` (stereo unspecified): 22.2%.
The result for `CC(C)OC[C@H]1CCC[C@]12CN(S(=O)(=O)c1cn(C)cn1)CCO2` reads 1.7%.
The same measure for `Cc1cccc(CN2CCc3[nH]nc(C(=O)N4CCOCC4)c3C2)n1`: 65.9%; for `CC(C)Nc1nc(N2CCCC2)nc2c1CN(S(C)(=O)=O)CC2`: -29%.
For the compound `CCc1ccc(CCNc2ncnc3c2CCN(C(=O)C2CC2)C3)cc1`, the INHIBITION is on record as 71.1%.
The result for `Cc1nc(C)n(C2CCCN(C(=O)CCn3cncn3)C2)n1` (stereo unspecified) reads 14.9%; that for `CSC1(CNC(=O)c2cccc(-n3cccn3)c2)CCOCC1`, -46.4%; that for `c1cncc(NCCNC2CCSCC2)c1`, -22.8%.
The same measure for `CN1CCN([C@@H]2CN(C(=O)CCOc3ccccc3)C[C@H]2O)CC1`: 6.08%; for `Cc1cc(C)c2cc(CNCC3CCCO3)c3nn(C)c(=O)n3c2c1` (stereo unspecified): 55.2%; for `CCc1nnc(CNC2CCN(c3ncnc4c(C)csc34)CC2)s1`: 61.3%.
With `CCC(CCNC(=O)c1cc(C2CC2)nc2c1cnn2C)n1cccn1` (stereo unspecified), the INHIBITION is recorded as 9.55%.
The same measure for `CC(C)CN1CCc2[nH]cnc2C12CCN(C(=O)c1cc[nH]n1)CC2`: 48.5%.
The same measure for `c1ccc(-n2cc(CNCC3CCCN3c3cccnn3)nn2)cc1` (stereo unspecified): 18.2%; for `Cc1cc(C(=O)N2CC[C@H]3[C@@H]2CCC(=O)N3c2ccccc2)no1`: 53.9%; for `Oc1ccc(Cl)cc1CNCc1ccccc1C(F)(F)F`: 16.6%.
With `Cc1ccc(CN[C@@H]2CO[C@H](CNS(=O)(=O)c3ccccc3)[C@H]2O)cc1`, the INHIBITION is on record as 27.5%.
The same measure for `CC(=O)C(C)CC(=O)N(Cc1cccc(C)c1)C(C)C` (stereo unspecified): 68.4%; for `CC(C)COc1cncc(N(C)C2CCN(c3ncccn3)CC2)n1`: 21.2%.
The same measure for `Cc1cc(NC(=O)Cc2ccc3c(c2)OCO3)n(C)n1`: 13.2%; for `CCN(C(=O)c1cccc2c1OCO2)c1ccc(Br)cn1`: 2.65%; for `COCCNC(=O)Nc1ccc(F)c(C(N)=O)c1`: 39.8%.
The result for `COc1cccc(C(O)CN2CCN(c3cccc(C)c3)CC2)c1` (stereo unspecified) reads 16%; that for `Cc1ccc(NC2CCN(C(=O)c3cc4c(s3)CCC4)CC2)nn1`, -11.4%; that for `CCc1ccc(CN2C[C@@H]3OCCN(c4ccnc(N(C)C)n4)[C@@H]3C2)o1`, 85.1%.
On to `CC(=O)Nc1ccc(CNCC(O)c2ccc(Cl)cc2)cc1` (stereo unspecified), for which the INHIBITION was found to be 45.7%.
As for `CCCS(=O)(=O)N1CCC(NC(=O)c2cc3ccccc3s2)CC1`, the INHIBITION is recorded as 67.1%.
For the compound `O=C(O)c1c(-c2cccnc2)ncc2c1CCN(Cc1cccnc1)C2`, the INHIBITION amounted to 6.66%.
The result for `O=C(NCCc1ccncc1)[C@@H]1CC[C@@H]2[C@@H](CCN2Cc2ccco2)O1` reads 31.7%.
In the case of `CC(C)(C)C(=O)Cn1nc(C2CC2)cc(C(F)(F)F)c1=O`, the INHIBITION came out at 77.6%.
The same measure for `COc1ccccc1CN1C[C@@H](F)[C@@H](OCc2nc3cnccc3[nH]2)C1`: -25.2%.
The same measure for `CN1C(=O)COc2ccc(NC(=O)CCc3nc4cccnc4[nH]3)cc21`: 39.7%; for `CC(C)n1nnnc1-c1ccc(NC(=O)C(C)(C)C#N)cc1F`: 6.09%.
The same measure for `CC(C)Oc1ccc(CN)c(C(F)(F)F)c1`: 10%; for `N#Cc1cc2cc(Cl)cnc2nc1O`: -26.3%.
For `CC1(C)CNC(=O)c2nc(CCN3CCC(C(N)=O)CC3)[nH]c2C1`, the INHIBITION stood at 8.38%.
The result for `Cc1ccc(NC(=O)Cn2ccc3c(=O)n(C)ccc32)cc1F` reads 11.9%; that for `Cc1nc(C)n(CC2CCCN(Cc3cc(C#N)ccc3F)C2)n1` (stereo unspecified), -2.53%.
The same measure for `Cc1cccc(CC(=O)N2CCCC(c3n[nH]c4nccnc34)C2)c1` (stereo unspecified): 50.8%; for `Cc1nc(CN(C)C(=O)c2cc(C)sc2NC(=O)C(C)(C)C)no1`: 18%.
As for `O=C1COc2cccc(OCc3ccccn3)c2N1`, the INHIBITION is reported as 12.3%.
The same measure for `O=C(Nc1ccccc1OCCc1ccccn1)N1CC[C@@H](O)C1`: -48.1%; for `Cc1cc2n(n1)CC(CNCc1ccc(N3CCOCC3)nc1)CN2` (stereo unspecified): -2.143%.
The result for `Cc1cc(C)cc(OCCC(=O)N2CCOCC2c2ncon2)c1` (stereo unspecified) reads 50.4%; that for `Cc1ccnc(NC(=O)c2ccc(Cl)o2)c1`, 32.4%; that for `Cc1nnc(NCc2cccnc2OCC(F)(F)F)c(C#N)c1C`, -0.18%.
The result for `CCOC(=O)N1CCC(NC(=O)Nc2cccnc2OCC)CC1` reads -35.7%; that for `CN(C)c1nc2c(c(NCc3nnc4n3CCCCC4)n1)CCNC2`, 5.78%.
For `COc1ccc(C(=O)Nc2n[nH]c(C3CCCO3)n2)cc1` (stereo unspecified), the INHIBITION was 32.3%.
The result for `CCOc1cc(C(=O)N2CCCC2)cc2occc12` reads 50.7%.
As for `O=S(=O)(NCC1CCOC1)N1CCc2ccccc2C1` (stereo unspecified), the INHIBITION was 27.5%.
The result for `CSc1ncccc1C(=O)N1C[C@@H]2CC[C@H]1CN(c1cnccn1)C2` reads 0.139%; that for `Cc1nnc([C@H]2C[C@@H]3CCN(Cc4cc(C)on4)C[C@H]3O2)[nH]1`, 35.8%.
The result for `CC(C)COCCNC(=O)NC1CCCN(c2cnn(C)c2)C1` (stereo unspecified) reads -49.3%; that for `CCOc1cc(C)nc(N2CCN(C(=O)C(C)NC(C)=O)CC2)n1` (stereo unspecified), 60.5%; that for `O=C1CN(Cc2cn(C3CCN(C4CSCCSC4)CC3)nn2)CCN1`, 65.6%.
In the case of `CC(C#N)NS(=O)(=O)c1cccc(C(C)C)c1` (stereo unspecified), the INHIBITION is 22.3%.
The result for `Cc1nc(C)n(C2CCCN(C(=O)c3ccc4nccn4c3)C2)n1` (stereo unspecified) reads 20.8%; that for `CC(Cn1cccn1)NC(=O)Cc1csc(C(C)C)n1` (stereo unspecified), 0.914%; that for `CCN(C)c1ncnc2c1CCN(C(=O)NCc1cccnc1)CC2`, -75.9%.
The same measure for `Cc1nc2c(s1)C(N(C)C(=O)NCCCC(C)(C)CO)CCC2` (stereo unspecified): 3.67%; for `O=C1C[C@H]2[C@@H](CCN2C(=O)Cc2cccs2)N1CC1CC1`: -38.1%; for `COCCc1noc(CN2CCOC(Cn3cc(C)cn3)C2)n1` (stereo unspecified): -90.9%.
The result for `CC(C)(CO)N1CCN(S(=O)(=O)CCCF)CC1` reads -15.565%.
Consider `CCO[C@H]1CO[C@@]2(CCN(Cc3ccc4c(c3)OCO4)C2)C1`, for which the INHIBITION is -20.8%.
The result for `O=C(C1CCCCC1)N1CCC(n2nc(-c3ccco3)ccc2=O)CC1` reads 40%; that for `c1ccc(Cc2noc(-c3ccc(NCC4COCCO4)nc3)n2)cc1` (stereo unspecified), 12.02%; that for `CCCc1cncnc1N1CCC(NCc2ccncc2)CC1`, 49.1%.
The result for `Cc1ccc(S(=O)(=O)N2C[C@H]3C[C@H](NC(=O)c4ccccn4)[C@H]3C2)cc1` reads 92.9%; that for `Cc1nc(N2CCN(C(=O)c3ccncc3)CC2)c2c(n1)c(C)nn2C`, 33.3%.
The same measure for `Cc1ccc(C(=O)N(C)CCOc2ccccc2F)c(=O)[nH]1`: -10.3%; for `O=C(Cc1ccc2c(c1)CCCC2)NCCNc1cnccn1`: 31.9%.
On to `CCc1nc(CN(C)C2CCN(CC(F)(F)F)C2)no1` (stereo unspecified), for which the INHIBITION amounted to 4.71%.
The result for `CCCn1cc2nc(N3CCCC3)[nH]cc-2c1=O` reads 44.9%; that for `O=C(N[C@H]1CN(Cc2ccsc2)[C@@H]2CCCO[C@H]12)C1CC1`, 48.2%; that for `Cc1cccc(OC2CCN(c3ccc(C#N)cn3)CC2)n1`, 51.1%.
The same measure for `CCCn1cc(C(=O)n2nc(C)cc2C)c(S(=O)(=O)N2CCSCC2)n1`: 0%.
As to `Cc1nc(CNCc2c(C(C)C)nn(C)c2N2CCOCC2)cs1`, the INHIBITION is on record as 49.6%.
The result for `COC(=O)N1CCC2(CC1)N=C(CCC(C)C)NC2=O` reads 76.7%; that for `CC(C)c1nc2n(n1)CC(NCc1ccncc1)CC2` (stereo unspecified), 0.79%; that for `Cc1noc(C)c1CNCC1COCc2c(-c3ccsc3)nnn2C1` (stereo unspecified), -57.1%.
Regarding `COCc1ccc(CN[C@H]2C[C@@H](Cc3cc(CCO)on3)C2(C)C)o1`, the INHIBITION is reported as 30.5%.
`Cc1nnc(CN2CCOC(c3ccc(Cl)c(Cl)c3)C2)o1` (stereo unspecified): the INHIBITION came to 15.9%.
The result for `CC(C)N(C)C(=O)C1=NOC2(CCN(C(=O)c3ccncc3)C2)C1` (stereo unspecified) reads 3.47%; that for `Cc1cc(C2CCCN(CCNS(=O)(=O)c3ccccc3)C2)n[nH]1` (stereo unspecified), 11.9%; that for `Cc1nc(-c2cnn(C)c2)nc2c1CN(C(=O)c1ccc[nH]1)CC2`, 57.1%.
`O=C(CC1CC1)N1CC[C@H]2[C@@H]1CCC(=O)N2c1cccnc1`: the INHIBITION amounted to 58.6%.
The same measure for `CC(C)(C)n1cc(C(=O)N2CCN(Cc3cccnc3)CC2)cn1`: -39.67%; for `COc1ccc(CNC(=O)NCC(=O)NC2CC2)c(C(F)(F)F)c1`: 26.6%.

(Values after ChEMBL document CHEMBL4513216, “Probing the Open Global Health Chemical Diversity Library for Multistage-Active Starting Points for Next-Generation Antimalarials” (ACS Infect Dis, 2020).)
